# The panel holds about 79,000 compounds, 15% with a hit somewhere; the sample as a whole holds those more often. A number with no mark means an inactive call. Calls of active or inactive are those of the source. Cut-off read from the data, not from the text of the source: active = growth inhibition above about 70%; inactive = the rest. *1 amine or outer side, *2 acyl side, *3 side chain or, on linkers, in order; H or OH if unused. Where a SMILES comes first, the peptide text is derived from it. Bridges are numbered along the chain shown (N, C = ends). [ ]: non-standard residue; d: D form. The star is where a group is joined. ξ: configuration not given here. ξOrn(4,5-diOH) = O=C(C(CC(O)C(O)N[*:3])N[*:1])[*:2]; ξhTyr(βξ-OH,γξ-OH) = NC(C(=O)O)C(O)C(O)c1ccc(O)cc1; ξPro(3ξ-OH,4ξ-Me) = CC1CNC(C(=O)O)C1O; X1 = CCCCC/C=C/C/C=C\CCCCCCCC(=O)*; Hyp = O=C(O)[CH]1C[CH](O)CN1
# Tests used:
# [1] = NCI Yeast Anticancer Drug Screen. Data for the rad50 strain (AID 155);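 note: 0% = growth of vehicle-only cultures of the same strain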; details: S. cerevisiae rad50 strain growth inhibition, hits give high values
# Summary of the method: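 Vehicle-treated cultures provide the reference for the growth inhibition reported for compound-exposed, repair-deficient yeast.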
# [2] = NCI Yeast Anticancer Drug Screen. Data for the mec2-1 strain (AID 157); details: S. cerevisiae mec2-1 strain, hits give high values
# Summary of the method: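 Each compound was tested on mec2-1 yeast, a strain altered in DNA damage repair or cell cycle control. Growth inhibition is reported relative to vehicle.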
# [3] = NCI Yeast Anticancer Drug Screen. Data for the sgs1 mgt1 strain (AID 161);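 note: 0% = growth of cultures given vehicle only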; details: S. cerevisiae sgs1 mgt1 strain, hits give high values
# Summary of the method: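 Read-out: growth inhibition vs vehicle controls. Cells: mutant yeast strain deficient in DNA damage repair.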
# [4] = NCI Yeast Anticancer Drug Screen. Data for the cln2 rad14 strain (AID 165);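 note: 0% = growth equal to vehicle treated cultures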; details: S. cerevisiae cln2 rad14 strain, hits give high values
# Summary of the method: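 Test compounds were added to cln2 rad14 yeast cultures; inhibition of growth was then determined by comparison with vehicle treatment.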
# [5] = NCI Yeast Anticancer Drug Screen. Data for the bub3 strain (AID 167); details: S. cerevisiae bub3 mutant strain, hits give high values
# Summary of the method: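 Mutant yeast screening strain plus compound; vehicle-treated cultures serve as the 0% inhibition reference.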
# [6] = NCI Yeast Anticancer Drug Screen. Data for the mlh1 rad18 strain (AID 175); details: S. cerevisiae mlh1 rad18 strain growth inhibition, hits give high values
# Summary of the method: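 Inhibition values reflect reduced growth of mutant yeast versus vehicle-treated controls following compound exposure; the mutations affect DNA damage repair.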
# [7] = at 5.0 µM (retest, dose inferred, filed as 0.5)
# [8] = at 50.0 µM (retest, dose inferred, filed as 5.0)
Compound,"growth inhibition [1, 7]","growth inhibition [1, 8]",growth inhibition ([1]; at 50.0 µM),"growth inhibition [2, 7] [%]","growth inhibition [2, 8]",growth inhibition ([2]; at 50.0 µM),"growth inhibition [3, 7] [%]","growth inhibition [3, 8]",growth inhibition ([3]; at 50.0 µM),"growth inhibition [4, 7] [%]","growth inhibition [4, 8]",growth inhibition ([4]; at 50.0 µM),"growth inhibition [5, 7] [%]","growth inhibition [5, 8]",growth inhibition ([5]; at 50.0 µM),"growth inhibition [6, 7]","growth inhibition [6, 8]",growth inhibition ([6]; at 50.0 µM)
O[C@H](CNCCS)[C@@H](O)CNCCS,-1%,14%,78% (active),2,28%,54%,-6,27%,80.1% (active),17,7%,28.5%,-4,17%,40%,-5%,3%,79.3% (active)
Cc1nc(N)sc1N=Nc1ccc(Cl)cc1Cl,4%,90% (active),82.5% (active),1,90% (active),76.4% (active),4,94% (active),84.2% (active),2,48%,84.3% (active),1,55%,81.7% (active),16%,97% (active),93.4% (active)
CCCn1c2ccccc2c2ccc3c(c21)C(=O)C=CC3=O,31%,69%,67.8%,27,80% (active),61.9%,37,73% (active),70.7% (active),18,35%,56.3%,37,80% (active),65%,42%,77% (active),62.7%
O=C1NC(=O)c2cccc3cccc1c23,20%,68%,88.4% (active),7,25%,52.6%,4,37%,80.3% (active),-5,20%,64.5%,3,22%,63.1%,7%,55%,84.5% (active)
Cc1c2[nH]c3ccc(Br)cc3c2c(C)c2[nH]ccc(=O)c12,-5%,72% (active),98.9% (active),-8,59%,98.7% (active),-17,28%,99% (active),-26,57%,97% (active),2,81% (active),98.3% (active),-11%,96% (active),96.8% (active)
N#COc1ccc(Oc2ccc(OC#N)cc2)cc1,-4%,-3%,-12.9%,-30,14%,-22.8%,26,-3%,90.2% (active),-2,29%,25.8%,-5,46%,40%,-12%,-15%,25.3%
COc1ccc(C(=O)c2cc(Br)ccc2O)cc1,-3%,4%,89.3% (active),-6,4%,71.9% (active),-1,18%,84% (active),-20,-9%,46%,3,11%,94.5% (active),-1%,-2%,90.1% (active)
OCCc1ccc(-n2cnc3c(Nc4ccc(Cl)cc4)ncnc32)cc1,-3%,95% (active),47.2%,-4,95% (active),43%,-4,91% (active),44.8%,-18,94% (active),17.8%,7,96% (active),83.8% (active),3%,95% (active),47%
Cn1cc(NC(=O)Nc2cc(C(=O)Nc3cc(C(=O)Nc4cc(S(=O)(=O)O)c5cc(S(=O)(=O)O)cc(S(=O)(=O)O)c5c4)n(C)c3)n(C)c2)cc1C(=O)Nc1cc(C(=O)Nc2cc(S(=O)(=O)O)c3cc(S(=O)(=O)O)cc(S(=O)(=O)O)c3c2)n(C)c1,35%,90% (active),86% (active),20,80% (active),66.8%,21,77% (active),64.2%,32,48%,60.5%,30,92% (active),77.5% (active),26%,83% (active),87% (active)
O=C(Nc1ccc(C(=O)Nc2ccc3c(O)cc(S(=O)(=O)O)cc3c2)cc1)c1ccccc1,0%,-2%,25.8%,2,34%,-5.7%,2,21%,25.8%,1,-13%,1.4%,0,-6%,1.15%,19%,6%,47%
"CCCCC/C=C/C/C=C\CCCCCCCC(=O)NC1CC(O)C(O)NC(=O)C2C(O)C(C)CN2C(=O)C(C(C)O)NC(=O)C(C(O)C(O)c2ccc(O)cc2)NC(=O)C2CC(O)CN2C(=O)C(C(C)O)NC1=O (stereo not drawn) (X1-[ξOrn(4,5-diOH)]T[Hyp][ξhTyr(βξ-OH,γξ-OH)]T[ξPro(3ξ-OH,4ξ-Me)]; lactam 1-C; configuration not given here)",3%,93% (active),89% (active),51,98% (active),90.8% (active),51,93% (active),90.3% (active),9,95% (active),83.8% (active),11,97% (active),89.9% (active),40%,96% (active),88.6% (active)
C#CC(C)(C)OC(C)=O,-2%,26%,69.9%,0,0%,19.2%,-1,5%,69.5%,2,0%,5.75%,1,4%,35.6%,-1%,4%,76.6% (active)
CC(C)C1(C)C(C#N)(C#N)C1(C#N)C#N,-94%,94% (active),79.8% (active),-35,92% (active),91.5% (active),-46,90% (active),95.5% (active),-46,22%,48.4%,-39,91% (active),92% (active),-77%,94% (active),95.8% (active)
CC1(C)COC(c2cccc(C(O)c3ccc(Cl)cc3)c2)=N1 (centres undefined),40%,99% (active),47%,-19,99% (active),68%,-23,99% (active),72.5% (active),-2,99% (active),40.5%,-21,99% (active),52.5%,26%,99% (active),54.1%
CN1CCCC(C(=O)OCC(=O)C2(O)CCC3C4CCC5=CC(=O)CCC5(C)C4C(O)CC32C)C1 (centres undefined),13%,11%,29.2%,-5,0%,5%,-7,5%,-11%,3,8%,38.4%,-7,9%,12.4%,-3%,35%,42.9%
COc1cccc2c1C(=O)c1c(O)c3c(c(O)c1C2=O)C[C@@](O)(C(C)=O)C[C@@H]3OC1CC([N+]([O-])(Cc2ccccc2)Cc2ccccc2)C(O)C(C)O1 (some centres undefined),79% (active),95% (active),75.6% (active),30,87% (active),23.9%,48,88% (active),19.2%,23,70% (active),22.2%,32,81% (active),31.7%,70% (active),92% (active),10.8%
COc1ccccc1C1C(Cl)C(=O)N1n1cnc2ccccc2c1=O (centres undefined),-12%,-12%,83.9% (active),-29,7%,49.4%,-11,2%,84.5% (active),15,16%,62.3%,9,55%,83.2% (active),-5%,-3%,76.8% (active)
CCN(CC)CCNc1ccc(OC)c2cccnc12,15%,30%,99.3% (active),1,9%,99.4% (active),8,16%,99.3% (active),5,-2%,98% (active),10,16%,99.5% (active),17%,25%,98.8% (active)

# Source: PubChem BioAssay (NCI)
